Reference: PubChem BioAssay
Values joined by “and” are separate entries in the source; they are usually repeats but may differ in a detail not shown here. Equal values may be shown once. Results filed as inconclusive are left out. Active and inactive are the calls of the source. Unless noted, no rule for the calls is given here.

What was measured:
[1] = polyglutamine-triggered caspase-3 activation inhibitors, cell-based (AID 1583); details: polyglutamine-induced caspase-3 activation, cell assay; stronger effect = higher value;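 tested at 10 µM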
[2] = circadian clock period modulators, cell-based, LOPAC library, luminescence reporter (AID 2774); details: circadian reporter cells, at 7 µM, actives lie on both sides;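 also: values are relative to mean of DMSO wells on each plate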
[3] = tested on: Hepatitis C virus NS3 helicase; assay: HCV NS3 helicase inhibitors, primary screen, biochemical, fluorescence polarization, LOPAC1280 library (AID 687035; in the data active = inhibition above about 37%); details: Purified HCV NS3 helicase, Cy5-dT15 ssDNA binding fluorescence polarization; stronger effect = higher value; concentration not given here
[4] = Cy5 fluorescence quenching or enhancement artefacts, artefact control for HCV NS3 helicase inhibitor project, biochemical, LOPAC1280 (AID 687037); details: Cy5-DNA-NS3h complex fluorescence interference counterscreen
[5] = phospholipid biosynthesis inhibitors in animal cells, primary screen, cell-based, LOPAC library, screen 4 (AID 1347384); details: phospholipid biosynthesis inhibition screen, at 10 µM
[6] = CRL2098 osteosarcoma cell growth inhibition, synergistic combos for chromothripsis tumors, BGB or cisplatin IC20 combos (AID 1671454; in the data active = inhibition above about 80%;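 also: cells exposed for 96 h before readout; 0% = vehicle DMSO and 100% = killing by high DMSO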); details: CRL2098 osteosarcoma cells, drug combinations, stronger effect = higher value
[7] = HD-MB03 medulloblastoma cell growth inhibition, synergistic combos for chromothripsis tumors, BGB or cisplatin IC20 combos (AID 1671455; in the data active = inhibition above about 83%;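 also: 0% = vehicle DMSO and 100% = high DMSO as cytotoxic control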); details: HD-MB03 medulloblastoma cells, stronger effect = higher value
[8] = UWB1.289 ovarian carcinoma cell growth inhibition, synergistic combos for chromothripsis tumors, BGB or cisplatin combos (AID 1671456; in the data active = inhibition above about 80%;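 also: cells exposed to compound for four days; 0% = vehicle DMSO and 100% = killing by high DMSO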); details: UWB1.289 ovarian carcinoma cells, stronger effect = higher value
[9] = LFS_MB_2R medulloblastoma cell growth inhibition, synergistic combos for chromothripsis tumors, cisplatin combos (AID 1671457; in the data active = inhibition above about 80%;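 also: cells exposed to compound for four days before readout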); details: LFS_MB_2R medulloblastoma cells, stronger effect = higher value
[10] = UWB1.289_BRCA1 ovarian cancer growth, cell-based, BGB or cisplatin combinations (AID 1671459; in the data active = inhibition above about 80%); details: UWB1.289 BRCA1 ovarian carcinoma, drug combinations, stronger effect = higher value
[11] = human astrocyte viability loss, single and combined drugs, cytotoxicity control for chromothriptic childhood tumor combination screen, cell-based, BGB or cisplatin IC20 combos (AID 1671460; in the data active = inhibition above about 80%;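 also: cells exposed to compounds for 96 hours before viability readout; 0% = vehicle and 100% = killing control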); details: Human astrocytes, drug combinations, stronger effect = higher value
[12] = biological target: ATP-dependent translocase ABCB1 (Homo sapiens) (UniProt P08183); assay: MDR1 (ABCB1) efflux transporter inhibition, cell-based (AID 377; in the data active = fluorescence slope change above about 50%); details: MDR1-expressing cells, fluorescent substrate accumulation slope; stronger effect = higher value; concentration not given here
Chain of ATP-dependent translocase ABCB1 (Homo sapiens) (P08183 whole entry, looked up): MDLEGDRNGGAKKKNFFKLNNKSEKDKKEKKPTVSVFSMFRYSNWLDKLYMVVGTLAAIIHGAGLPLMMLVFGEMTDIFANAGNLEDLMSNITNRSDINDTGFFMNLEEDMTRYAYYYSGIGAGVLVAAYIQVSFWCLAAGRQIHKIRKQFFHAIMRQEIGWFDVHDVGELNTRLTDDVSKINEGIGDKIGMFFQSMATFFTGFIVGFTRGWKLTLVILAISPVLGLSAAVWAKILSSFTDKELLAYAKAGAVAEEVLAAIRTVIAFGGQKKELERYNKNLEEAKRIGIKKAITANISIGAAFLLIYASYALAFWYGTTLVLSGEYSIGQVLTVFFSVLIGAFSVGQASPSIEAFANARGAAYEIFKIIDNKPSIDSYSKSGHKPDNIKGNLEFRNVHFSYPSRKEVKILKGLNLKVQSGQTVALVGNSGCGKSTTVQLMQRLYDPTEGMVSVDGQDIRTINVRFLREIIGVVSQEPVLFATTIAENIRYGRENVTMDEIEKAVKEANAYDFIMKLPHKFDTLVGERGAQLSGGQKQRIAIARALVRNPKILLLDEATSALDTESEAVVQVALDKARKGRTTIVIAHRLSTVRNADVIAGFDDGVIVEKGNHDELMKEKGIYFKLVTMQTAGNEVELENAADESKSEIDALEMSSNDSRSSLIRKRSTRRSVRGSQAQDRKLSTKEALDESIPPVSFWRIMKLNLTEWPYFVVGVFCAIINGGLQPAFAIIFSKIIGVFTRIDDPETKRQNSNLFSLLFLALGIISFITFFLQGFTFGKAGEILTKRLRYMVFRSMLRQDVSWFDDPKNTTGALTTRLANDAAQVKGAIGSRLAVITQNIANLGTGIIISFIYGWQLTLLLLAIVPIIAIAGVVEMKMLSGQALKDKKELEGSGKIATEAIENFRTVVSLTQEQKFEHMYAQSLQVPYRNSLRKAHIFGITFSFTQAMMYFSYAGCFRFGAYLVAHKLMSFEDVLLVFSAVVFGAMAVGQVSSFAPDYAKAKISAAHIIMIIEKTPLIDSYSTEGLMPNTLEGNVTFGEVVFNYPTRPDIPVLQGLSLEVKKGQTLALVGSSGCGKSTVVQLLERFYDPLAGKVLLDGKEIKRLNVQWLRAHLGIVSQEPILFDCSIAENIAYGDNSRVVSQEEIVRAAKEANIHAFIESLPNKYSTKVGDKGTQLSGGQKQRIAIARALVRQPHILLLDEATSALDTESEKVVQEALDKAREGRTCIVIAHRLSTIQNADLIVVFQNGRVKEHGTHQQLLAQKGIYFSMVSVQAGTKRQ

[13] = measured here: combination with BGB at IC20, at 0.5 µM
[14] = measured here: combination with cisplatin at IC20, at 0.5 µM
[15] = measured here: combo with BGB at IC20, at 0.5 µM
[16] = measured here: combo with cisplatin at IC20, at 0.5 µM
[17] = measured here: inhibition with BGB combination, at 0.05 µM
[18] = measured here: inhibition with cisplatin combination, at 0.05 µM
[19] = measured here: combination with cisplatin, at 0.5 µM
[20] = measured here: combination with cisplatin, at 5 µM
[21] = BGB combination, concentration series, at 5 µM
[22] = cisplatin combination, concentration series, at 5 µM
[23] = measured here: combo with BGB IC20, at 0.5 µM
[24] = measured here: combo with cisplatin IC20, at 0.5 µM

Q: With CC(=O)NCCc1c[nH]c2ccc(O)cc12 as the compound, how does the inhibition [1] read?
A: Its inhibition is 26.8%.

Q: What about the period change [2] of the same compound?
A: Its period change is -0.07 h (inactive).

Q: What about the inhibition [3] of the same compound?
A: Its inhibition is 0% (inactive).

Q: And the fluorescence ratio (interference) [4]?
A: The fluorescence ratio (interference) was 1 (inactive).

Q: And the outcome [5]?
A: The outcome was “inactive”.

Q: What does the source list for CN(C)c1nc(N)c(C(=O)N=C(N)N)nc1Cl?
A: period change [2]: -0.18 h (inactive); inhibition [3]: -2% (inactive); fluorescence ratio (interference) [4]: 1 (inactive); outcome [5]: inactive

Q: Which period change [2] does the source give for CSC(N)=NCCC[C@H](N)C(=O)O here?
A: Its period change is 0.125 h (inactive).

Q: And the inhibition [3]?
A: Its inhibition is -3% (inactive).

Q: And the fluorescence ratio (interference) [4]?
A: The fluorescence ratio (interference) was 1 (inactive).

Q: And the outcome [5]?
A: Its outcome is “inactive”.

Q: For CN(N=O)C(=O)NC1C(O)OC(CO)C(O)C1O (configuration not stated), which inhibition ([6]; at 0.5 µM) is on record?
A: The inhibition was -39.9% (inactive).

Q: What about the inhibition [6, 13] of the same compound?
A: The inhibition was -31.6%.

Q: What about the inhibition [6, 14] of the same compound?
A: The inhibition was -51.1%.

Q: What about the inhibition ([7]; at 0.5 µM) of the same compound?
A: Its inhibition is -11.6% (inactive).

Q: And the inhibition [7, 15]?
A: The inhibition was -2.88%.

Q: What about the inhibition [7, 16] of the same compound?
A: The inhibition was -22.4%.

Q: What about the inhibition ([8]; at 0.5 µM) of the same compound?
A: The inhibition was -9.59% (inactive).

Q: What about the inhibition [8, 17] of the same compound?
A: Its inhibition is -0.199%.

Q: What about the inhibition [8, 18] of the same compound?
A: The inhibition was -7.77%.

Q: And the inhibition ([9]; at 0.5 µM)?
A: Its inhibition is -6.59% (inactive).

Q: What about the inhibition [9, 19] of the same compound?
A: The inhibition was -12.5%.

Q: What about the inhibition [9, 20] of the same compound?
A: The inhibition was -15.1%.

Q: What about the inhibition [10, 21] of the same compound?
A: The inhibition was -8.48%.

Q: And the inhibition ([10]; at 0.5 µM)?
A: The inhibition was -13% (inactive).

Q: And the inhibition [10, 22]?
A: The inhibition was 0.433%.

Q: What about the inhibition ([11]; at 0.5 µM) of the same compound?
A: The inhibition was -2.34% (inactive).

Q: What about the inhibition [11, 23] of the same compound?
A: Its inhibition is -2.11%.

Q: And the inhibition [11, 24]?
A: The inhibition was -7.96%.

Q: Which fluorescence slope change [12] does the source give for COc1ccc(C(Cl)=C(c2ccc(OC)cc2)c2ccc(OC)cc2)cc1 here?
A: Its fluorescence slope change is 9.3% (inactive).

Q: Which inhibition [1] does the source give for N[C@@H](Cc1c[nH]c2ccccc12)C(=O)O here?
A: The inhibition was 8.74%.

Q: And the period change [2]?
A: The period change was 0.11 h (inactive).

Q: And the inhibition [3]?
A: Its inhibition is 2% (inactive).

Q: And the fluorescence ratio (interference) [4]?
A: The fluorescence ratio (interference) was 1 (inactive).

Q: What about the outcome [5] of the same compound?
A: Its outcome is “inactive”.

Q: For C=C1CC[C@H](O)C/C1=C/C=C1\CCC[C@]2(C)[C@@H]([C@H](C)/C=C/[C@H](C)C(C)C)CC[C@@H]12, which fluorescence slope change [12] is on record?
A: The fluorescence slope change was 66.6% (active).

Q: Which inhibition ([6]; at 0.5 µM) does the source give for COC1C(OC(N)=O)C(O)C(Oc2ccc3c(O)c(NC(=O)c4ccc(O)c(CC=C(C)C)c4)c(=O)oc3c2C)OC1(C)C (configuration not stated) here?
A: Its inhibition is -21.7% (inactive).

Q: And the inhibition [6, 13]?
A: The inhibition was -45.3%.

Q: And the inhibition [6, 14]?
A: Its inhibition is -25.6%.

Q: And the inhibition ([7]; at 0.5 µM)?
A: Its inhibition is -9.35% (inactive).

Q: What about the inhibition [7, 15] of the same compound?
A: Its inhibition is -5.37%.

Q: What about the inhibition [7, 16] of the same compound?
A: The inhibition was -13.3%.

Q: What about the inhibition ([8]; at 0.5 µM) of the same compound?
A: The inhibition was -6.21% (inactive).

Q: What about the inhibition [8, 17] of the same compound?
A: Its inhibition is -33.1%.

Q: And the inhibition [8, 18]?
A: The inhibition was -19.6%.

Q: And the inhibition ([9]; at 0.5 µM)?
A: Its inhibition is -20.5% (inactive).

Q: What about the inhibition [9, 19] of the same compound?
A: The inhibition was -9.82%.

Q: What about the inhibition [9, 20] of the same compound?
A: Its inhibition is -11.7%.

Q: And the inhibition [10, 21]?
A: The inhibition was -28.9%.

Q: What about the inhibition ([10]; at 0.5 µM) of the same compound?
A: Its inhibition is -15.6% (inactive).

Q: What about the inhibition [10, 22] of the same compound?
A: The inhibition was -9.79%.

Q: And the inhibition ([11]; at 0.5 µM)?
A: The inhibition was -3.92% (inactive).

Q: And the inhibition [11, 23]?
A: The inhibition was 3.16%.

Q: What about the inhibition [11, 24] of the same compound?
A: Its inhibition is -8.92%.

Q: Which results are given for NCCCCCCNS(=O)(=O)c1cccc2c(Cl)cccc12?
A: inhibition [1]: -15.2% and 22.6% and 2.95%; period change [2]: 0.025 h (inactive)

Q: Which outcome [5] does the source give for COc1ccc(-c2cc(=O)c3c(O)c(OC)c(OC)cc3o2)cc1O here?
A: The outcome was “inactive”.

Q: For C[C@]12CC[C@H]3C(=CCc4cc(O)ccc43)[C@@H]1CCC2=O, which fluorescence slope change [12] is on record?
A: The fluorescence slope change was 51.2% (active).

Q: Which results are given for C=C(C)C1CC=C(C(=O)O)CC1 (configuration not stated)?
A: period change [2]: 0.05 h (inactive); inhibition [3]: 2% (inactive); fluorescence ratio (interference) [4]: 0.9 (inactive); outcome [5]: inactive

Q: For O=C(O)c1cc2cc(Cc3cccnc3)ccc2o1, which inhibition [1] is on record?
A: The inhibition was 22.5%.

Q: What about the period change [2] of the same compound?
A: The period change was 0.065 h (inactive).

Q: What about the inhibition [3] of the same compound?
A: Its inhibition is -2% (inactive).

Q: And the fluorescence ratio (interference) [4]?
A: The fluorescence ratio (interference) was 1 (inactive).

Q: And the outcome [5]?
A: Its outcome is “inactive”.

Q: With CN(C)CC/C=C1/c2ccccc2Sc2ccc(Cl)cc21 as the compound, how does the fluorescence slope change [12] read?
A: Its fluorescence slope change is 115% (active).

Q: For COC(=O)[C@H]1[C@H]2C[C@H]3c4[nH]c5ccccc5c4CCN3C[C@@H]2CC[C@@H]1O, which fluorescence slope change [12] is on record?
A: The fluorescence slope change was 53.3% (active).

Q: With C[C@@H]1O[C@@H](O[C@H]2[C@H](Oc3cc(O)c4c(c3)O[C@H](c3ccc(O)cc3)CC4=O)O[C@H](CO)[C@@H](O)[C@@H]2O)[C@H](O)[C@H](O)[C@H]1O as the compound, how does the fluorescence slope change [12] read?
A: The fluorescence slope change was 21.6% (inactive).

Q: What about the inhibition [1] of the same compound?
A: Its inhibition is -1.5%.

Q: For COc1cc(C2c3cc4c(cc3C(OC3OC5COC(C)OC5C(O)C3O)C3COC(=O)C23)OCO4)cc(OC)c1O (configuration not stated), which inhibition ([6]; at 0.5 µM) is on record?
A: Its inhibition is -81.8% (inactive) and -42.5% (inactive).

Q: And the inhibition [6, 13]?
A: The inhibition was -58% and -65.7%.

Q: What about the inhibition [6, 14] of the same compound?
A: The inhibition was -127% and -42.7%.

Q: What about the inhibition ([7]; at 0.5 µM) of the same compound?
A: The inhibition was 58.9% (inactive) and 63.9% (inactive).

Q: And the inhibition [7, 15]?
A: Its inhibition is 56.6% and 69.3%.

Q: And the inhibition [7, 16]?
A: Its inhibition is 64.2% and 61.2%.

Q: And the inhibition ([8]; at 0.5 µM)?
A: The inhibition was -3.51% (inactive) and 0.59% (inactive).

Q: And the inhibition [8, 17]?
A: The inhibition was 2.23% and -16.8%.

Q: And the inhibition [8, 18]?
A: Its inhibition is -32.6% and -11.7%.

Q: And the inhibition ([9]; at 0.5 µM)?
A: The inhibition was -20.7% (inactive) and -2.13% (inactive).

Q: And the inhibition [9, 19]?
A: Its inhibition is -26.1% and 1.95%.

Q: And the inhibition [9, 20]?
A: The inhibition was -15.5% and -45.8%.

Q: And the inhibition [10, 21]?
A: Its inhibition is 13% and 11.6%.

Q: And the inhibition ([10]; at 0.5 µM)?
A: The inhibition was -8.08% (inactive) and 2.75% (inactive).

Q: What about the inhibition [10, 22] of the same compound?
A: The inhibition was -5.18% and 30.7%.

Q: What about the inhibition ([11]; at 0.5 µM) of the same compound?
A: Its inhibition is 37.7% (inactive) and 21.4% (inactive).

Q: And the inhibition [11, 23]?
A: Its inhibition is 41.3% and 27.7%.

Q: What about the inhibition [11, 24] of the same compound?
A: The inhibition was 11.1% and -19.1%.

Q: With O=C(/C=C/c1ccc(O)c(O)c1)O[C@@H]1C[C@](O)(C(=O)O)C[C@@H](O)[C@H]1O as the compound, how does the fluorescence slope change [12] read?
A: The fluorescence slope change was 18.7% (inactive).
